KDM5B inhibitor: KDM5B demethylase inhibition; 220,000 compounds, 2.6% hits; Potency, µM (doses to about 57.7 µM), hits mostly inhibitors; KDM5B demethylase, FDH-coupled NADH fluorescence (FDH is formaldehyde dehydrogenase); note: nearly all actives have a fitted effect of over 70% in size
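qHTS format, multiple compound concentrations. Buffer 50 mM HEPES pH 7.5/0.01% Tween-20; 200 nM KDM5BΔAP final; 10 min compound preincubation; substrate-mix levels 12.5 µM peptide, 25 µM α-KG, 0.25 mM NAD⁺; 30 min RT; ΔRFU.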
SNCA expr inh: SNCA gene expression inhibition. 140,000 compounds, 0.17% hits. HEK-293 SNCA-luciferase knock-in, luminescence, 24 h. AID 1671194. Potency, µM (doses to about 57.2 µM), most hits filed as inhibitors; note: nearly all actives have a fitted effect of over 45% in size
IP6K1 inhibitor: blocks human inositol hexakisphosphate kinase 1; Q92551; IP6K1 kinase, ADP-Glo luminescence, 2 h; active compounds read low; activity change, % (series mostly up to about 58 µM); 140,000 compounds, 0.81% hits; AID 1645851; in the data active = activity change below about -25%
Target sequence (Q92551 whole entry, looked up): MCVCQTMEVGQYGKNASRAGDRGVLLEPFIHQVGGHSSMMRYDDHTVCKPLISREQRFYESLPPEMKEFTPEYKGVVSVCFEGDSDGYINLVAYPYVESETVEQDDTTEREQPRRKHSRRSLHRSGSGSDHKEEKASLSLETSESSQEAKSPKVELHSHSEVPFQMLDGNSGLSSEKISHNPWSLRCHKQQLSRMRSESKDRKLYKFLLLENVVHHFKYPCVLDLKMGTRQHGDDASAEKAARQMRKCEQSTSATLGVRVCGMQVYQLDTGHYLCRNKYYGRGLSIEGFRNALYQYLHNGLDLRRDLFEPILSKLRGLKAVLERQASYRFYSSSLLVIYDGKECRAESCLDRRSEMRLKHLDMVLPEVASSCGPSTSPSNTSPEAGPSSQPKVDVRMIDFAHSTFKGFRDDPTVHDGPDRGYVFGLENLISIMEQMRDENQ
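ADP-Glo luminescence measures ADP made by human IP6K1 during a 2 h RT reaction with ATP/IP6 (mix at 1.3 mM/130 uM); top library doses 57.5 and 19.1 uM final.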
HEK293 viab: reduces viability of HEK-293 SNCA reporter cells; HEK-293-SNCA-luc viability, GF-AFC fluorescence, 24 h; Potency, µM (top dose mostly 57.1 µM), actives largely listed as cytotoxic; 150,000 compounds, 0.12% hits; AID 1671193; note: nearly all actives have a fitted effect of over 30% in size
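Cytotoxicity counterscreen: after 24 h compound treatment of genome-edited SNCA-luciferase HEK-293 cells, live-cell protease substrate GF-AFC read by fluorescence after 30 min; activity scaled between DMSO (0%) and medium-only (-100%), curves Hill-fitted.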
Large screens that a line does not name were inactive. This is a sample that favours compounds with a hit; in the whole collection about 2.8% have one here. Unless noted, calls come from the whole dose curve; as a rule, active = well fitted curve in the direction sought with a large enough effect; inconclusive = small, poorly fitted or top-dose-only effect, or another doubt; inactive = no such curve, though single readings can be large; an effect the other way counts as inactive or inconclusive.

COc1cc(F)ccc1-c1cc2c(ccn2CC2CCN(C)CC2)c(N2CCOCC2)n1	KDM5B inhibitor inconclusive
N#Cc1cccc(C(=O)NCCc2cccnc2)c1	none (no result: SNCA expr inh, IP6K1 inhibitor, HEK293 viab)
COc1cc(-c2nc(-c3c(C)noc3C)cc3cc(C)oc23)ccn1	KDM5B inhibitor 35µM
CS(=O)(=O)c1ccc(OCC2(CNCc3ccc(F)cc3)C[C@@H](O)[C@@H](O)C2)cc1 (some centres not stated)	none
O=C(NCc1ccccn1)c1ccc(F)cc1	none (no result: SNCA expr inh, IP6K1 inhibitor, HEK293 viab)
Cc1ccc(C)c(C(=O)NCc2nnc3c(-c4nc(C(C)C)no4)cccn23)c1	KDM5B inhibitor inconclusive
CCN(CC)S(=O)(=O)c1cc(-c2ccc(=O)n(CC(=O)Nc3ccccc3)n2)ccc1C	none (no result: SNCA expr inh, IP6K1 inhibitor, HEK293 viab)
O=C(NCCN1CCOCC1)c1ccc(-c2ccc(N3CCCCC3)nc2)cc1	KDM5B inhibitor 28.2µM
Cn1cc(Nc2ccc(Cl)cc2)c2nc(CN3CC[S+](=O)([O-])CC3)cn2c1=O	KDM5B inhibitor 28µM
O=C(c1ccc(Cl)cc1)N1CCC(n2cc(-c3ccccn3)[nH]c2=O)CC1	KDM5B inhibitor 44.7µM
CN(C)C[C@@H]1CN(c2ccccn2)C[C@H]1NC(=O)c1cnco1	KDM5B inhibitor 32µM
COC(=O)CNC(=O)C1CCCN1c1nc2ncccc2o1 (configuration not stated)	KDM5B inhibitor inconclusive
CC(C)CCn1nc(C(=O)OC/C(O)=C(\C#N)c2nc3ccccc3[nH]2)c2ccccc2c1=O	none (no result: SNCA expr inh, IP6K1 inhibitor, HEK293 viab)
O=C1CCN(Cc2ccncc2)CCCC(C(=O)NCCCN2CCCc3ccccc32)CCN1 (configuration not stated)	KDM5B inhibitor 14µM
Cc1nc2c(c(-c3ccc(O)cc3)n1)CN(C(=O)C1CC1)CCC2	none
O=C(Nc1ccc2ncnc(N3CCCC3)c2c1)c1cccc(Br)c1	KDM5B inhibitor 31.6µM
O=[S+]([O-])(c1ccccc1)N1CCN(Cc2ccccc2-c2cccnc2)CC1	none (no result: KDM5B inhibitor)
CCc1noc(-c2cccn3c(CNC(=O)c4ccc(F)c(F)c4)nnc23)n1	KDM5B inhibitor 4µM
C=CCSc1nc2c(c(=O)[nH]c(=O)n2C)n1Cc1ccccc1Cl	none (no result: SNCA expr inh, IP6K1 inhibitor, HEK293 viab)
O=C(NCCOc1ccccc1)c1nc2c(o1)CCN(Cc1ccc3[nH]ccc3c1)CC2	KDM5B inhibitor 40µM
CCOc1ccc(OCC)c(NC(=O)c2cc3n(n2)CC(c2ccc(Cl)cc2)OC3)c1 (configuration not stated)	KDM5B inhibitor 14µM
CN(C)C(=O)N1CCCn2nc(CNC(=O)c3ccc4[nH]ccc4c3)cc2C1	KDM5B inhibitor inconclusive
Cc1noc(-c2ccn3c(CNC(=O)c4ccoc4)nnc3c2)n1	KDM5B inhibitor 25µM
O=C(N[C@@H]1CCC[C@@H]1C(=O)NCCc1ccc(Cl)cc1)c1ccncc1	none
COc1ccccc1N1CCCc2ncc(C(=O)N(C)Cc3ccccc3)cc21	KDM5B inhibitor 35µM
Cn1nccc1C(=O)N[C@@H]1CN(c2ncccn2)C[C@H]1CO	KDM5B inhibitor inconclusive
COc1ccc(C(=O)NCc2nnc3ccc(-c4ccc(Cl)cc4)nn23)c(C)c1	KDM5B inhibitor 25µM
CCN(CC)C(=O)c1cc2c(s1)CCC(C(=O)N1CCN(c3ccccn3)CC1)C2 (configuration not stated)	KDM5B inhibitor 28µM, SNCA expr inh inconclusive
O=C(NCC1Cn2cccc2CN1Cc1ccccc1)c1ccc2cc[nH]c2c1 (configuration not stated)	KDM5B inhibitor 25µM
O=C(O)C(c1c[nH]c2ccccc12)N1CCN(c2ncc(Br)cn2)CC1 (configuration not stated)	none (no result: SNCA expr inh, IP6K1 inhibitor, HEK293 viab)
CN(Cc1cn(C)nc1-c1ccc(C2CCCCC2)cc1)C1CCOC1 (configuration not stated)	none
CC1CCCN(Cc2nc(Cc3ccccc3Cl)no2)C1 (configuration not stated)	none (no result: SNCA expr inh, IP6K1 inhibitor, HEK293 viab)
COc1ccc2c(c1)C(C[C@H]1CN(C(=O)C3CC3)CC[C@H]1CC(=O)O)=NCC2	KDM5B inhibitor 40µM
COc1ccc(-c2ccc(Cn3ccnc3)cn2)c2ccc(C)nc12	KDM5B inhibitor 25µM
Cc1ccnc(NC(=O)CCc2ncc(-c3ccc(Cl)cc3)o2)c1	none (no result: SNCA expr inh, IP6K1 inhibitor, HEK293 viab)
CCCSc1ncc(Cl)c(C(=O)Nc2ccc(S(=O)(=O)N3CCC(C)CC3)cc2)n1	none
COCCNC(=O)C1(C)CCc2cnc(NCc3ccccc3)nc21 (configuration not stated)	KDM5B inhibitor 35.5µM, SNCA expr inh inconclusive
CCn1cnnc1CC1CCN(C(=O)c2cnn3c(C)c(Cc4ccccc4Cl)c(C)nc23)CC1	KDM5B inhibitor 28µM
CCCN1CCN(C(=O)c2ccc(-c3ccc(N4CCCCC4)nc3)cc2)CC1	KDM5B inhibitor 25µM
CC1(C)CNC(=O)c2nc(CCSCc3ccco3)[nH]c2C1	none
c1ccc(CNCCN2CCCC2)nc1	none (no result: SNCA expr inh, IP6K1 inhibitor, HEK293 viab)
O=C(Nc1cccn2cnnc12)c1ccc(S(=O)(=O)NCCO)cc1	KDM5B inhibitor 28µM
Cc1sc2c(c1C)c(=O)n(Cc1ccccc1)c(=O)n2CC(=O)N(C)c1ccccc1	none
CC(C)Oc1ccc2c(NC(=O)C3CCOC3)nn(Cc3ccccc3)c2c1 (configuration not stated)	none
COC(=O)CNC(=O)C1CCCN(c2nc3ncccc3o2)C1 (configuration not stated)	KDM5B inhibitor 28µM
CCOC(=O)N1CCN(Cc2nc3cc(NC(C)=O)ccc3n2C(C)C)CC1	KDM5B inhibitor inconclusive
Cc1cc2cc(-c3c(C)noc3C)nc(N3CCN(c4ccccn4)CC3)c2o1	KDM5B inhibitor 32µM
COc1ccc(CCNC(=O)c2cc3c(-c4ccccc4F)nn(C)c3s2)c(OC)c1	KDM5B inhibitor inconclusive
N[C@H]1CN(c2cncc(C(=O)N3CCCCC3)n2)C[C@@H]1C1CC1	KDM5B inhibitor 28.2µM
Cn1ccc(NC(=O)C2(C)CCc3cnc(NCc4ccccc4)nc32)n1 (configuration not stated)	KDM5B inhibitor 35.5µM
CN(C)CCN(C)C(=O)c1ccc(-c2ncc3cnc(-c4cccc(F)c4)cn23)cc1	KDM5B inhibitor 40µM
COC1C2=C(COC2=O)C2(C)CCCC(C)(CO)C2C1OC(=O)c1ccccc1 (configuration not stated)	none (no result: KDM5B inhibitor, SNCA expr inh)
Cn1c(CN2CCOCC2)nnc1C1CCCN(CCC(=O)O)C1 (configuration not stated)	SNCA expr inh inconclusive
CC(C)c1ccc(C2=NN(c3ccccc3)C(=O)CC2)cc1	none (no result: SNCA expr inh, IP6K1 inhibitor, HEK293 viab)
CC(C)c1ccc(NC(=O)COC(=O)CCC2CCCC2)cc1	none (no result: SNCA expr inh, IP6K1 inhibitor, HEK293 viab)

Source: PubChem BioAssay (National Center for Advancing Translational Sciences (NCATS))
